Results reported in PubChem BioAssay (NCATS).
Records with an inconclusive call do not appear. Where a call stands in place of a potency, no number is given. The source made the active and inactive calls. Unless noted, the call rests on the fitted dose curve; in most records, active means well fitted curve in the direction sought with a large enough effect; inconclusive means small, poorly fitted or top-dose-only effect, or another doubt; inactive means no such curve, though single readings can be large; an effect the other way counts as inactive or inconclusive. Residues, ends and D or L forms follow the SMILES beside them. *: point of attachment. Cbz = O=C(OCc1ccccc1)*

Experiments:
[1] = qHTS assay for measurement of the activity of small molecule inhibitors on Zika virus induced Caspase-3 activity in human iPSC derived neural progenitor cells (hNPCs) (AID 1224857); further: nearly all actives have a fitted effect of over 65% in size
In short: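 Quantitative HTS format: human iPSC neural progenitors, 1 h compound pretreatment, ZIKV 2 FFU/cell for 6 h at 37 C. Percent inhibition derived from luminescent caspase-3/7 signal between uninfected and infected controls.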

[2] = qHTS assay for measurement of the activity of small molecule inhibitors on Zika virus induced Caspase-3 activity in human astrocytoma cells (AID 1224859)
In short: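 Readout is luminescence from Caspase-Glo 3/7 added after a 6 h ZIKV infection (2 FFU/cell) of compound-pretreated (1 h) SNB-19 cells; data expressed as % inhibition versus uninfected and infected wells.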

[3] = Natriuretic polypeptide receptor (hNpr1) antagonism - Pilot counterscreen GloSensor control cell line (AID 1347045; calls by dose curve; further: series mostly up to about 38 µM)
In short: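 This counterscreen uses HEK293 cells expressing the GIP/pGS-40F cGMP biosensor. Compound-treated cells are challenged with 50 uM sodium nitroprusside, and the luciferase signal is compared before and after stimulation.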

[4] = molecular target: Atrial natriuretic peptide receptor 1 (Homo sapiens) (UniProt P16066); experiment: Natriuretic polypeptide receptor (hNpr1) antagonism - Pilot screen (AID 1347049; calls by dose curve;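 further: agonist-evoked cGMP luminescence read 20 min after hNppA addition; series mostly up to about 58 µM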)
In short: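 Readout is cGMP-driven firefly luciferase luminescence in HEK293 cells carrying hNpr1 and a PDE5-domain GloSensor, read before and 20 min after 0.1 nM hNppA stimulation. Cells had 2% substrate reagent for 2 h and test compound for 30 min.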

[5] = molecular target: Atrial natriuretic peptide receptor 2 (Homo sapiens) (UniProt P20594); experiment: Natriuretic polypeptide receptor (hNpr2) antagonism - Pilot subtype selectivity assay (AID 1347050; calls by dose curve)
In short: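 Pilot selectivity screen against hNpr2: HEK293 cGMP-sensor cells are treated with LOPAC1280 compounds, then with hNppC peptide at 1 nM final. The cGMP-driven luminescence change over 20 min at room temperature is the read-out.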

[6] = NS1 protein of Zika virus - qHTS assay to identify small molecule inhibitors in human HEK 293 cells (AID 1347053); further: series mostly up to about 46 µM; nearly all actives have a fitted effect of over 55% in size
In short: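 Following 20 h seeding, HEK 293 cells took compound, then 1 h later ZIKV MR766 (MOI = 0.5). Incubation ran 24 h at 37 C before TR-FRET detection of NS1; a drop in signal indicates inhibition.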

[7] = molecular target: T1, Tyrosine-protein phosphatase non-receptor type substrate 1 (Homo sapiens) + Leukocyte surface antigen CD47 (Homo sapiens) (UniProt P78324+Q08722); experiment: CD47-SIRPalpha protein protein interaction - LANCE assay qHTS validation (AID 1347057; active means well fitted curve in the direction sought with a large enough effect in the signal ratio, with a control signal flat, not every such curve was filed as active; the % refers to the signal ratio; further: series mostly up to about 38 µM)
In short: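 First, His-tagged CD47 and Eu-labelled anti-His antibody met the compound for 30 min; next, site-specifically biotinylated SIRPalpha was added for 30 min; finally streptavidin-APC was added before reading the TR-FRET ratio.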

[8] = molecular target: T1, Tyrosine-protein phosphatase non-receptor type substrate 1 (Homo sapiens) + Leukocyte surface antigen CD47 (Homo sapiens); experiment: CD47-SIRPalpha protein protein interaction - HTRF assay qHTS validation (AID 1347058; active means well fitted curve in the direction sought with a large enough effect in the signal ratio, not every such curve was filed as active; the % refers to the signal ratio;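 further: recombinant soluble extracellular CD47 with His tag and biotinylated SIRPalpha domains; series mostly up to about 38 µM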)
In short: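 TR-FRET read (Ch1/Ch2 ratio) of soluble extracellular CD47 and Avi-biotinylated SIRPalpha domains in PBS pH 7.4 with 0.05% IGEPAL; 7-point compound titration. Sequential 30 min room-temperature steps; non-biotinylated SIRPalpha as control inhibitor.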

[9] = molecular target: T1, Tyrosine-protein phosphatase non-receptor type substrate 1 (Homo sapiens) + Leukocyte surface antigen CD47 (Homo sapiens); experiment: CD47-SIRPalpha protein protein interaction - Alpha assay qHTS validation (AID 1347059);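 further: bead proximity luminescence from CD47 binding SIRPalpha after compound preincubation with SIRPalpha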
In short: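 Binding is measured by AlphaScreen proximity: Ni-NTA acceptor beads capture His-CD47, streptavidin donor beads capture biotin-SIRPalpha. Each of three additions (SIRPalpha with compound, CD47, beads) incubates 30 min at room temperature protected from light.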

[10] = molecular target: Parathyroid hormone/parathyroid hormone-related peptide receptor (Homo sapiens) (UniProt Q03431); experiment: qHTS for PTHR1 Agonists: Optimization Screen against the NCGC LOPAC library (AID 1347079);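 further: GloSensor cAMP luminescence in HEK-293 GP2 cells expressing human PTHR1 with IBMX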
In short: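 Compounds were tested across a qHTS titration. PTHR1-expressing GP2 cells report cAMP rises via GloSensor luminescence after 1 hr compound exposure at 37C with IBMX present.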

[11] = molecular target: N-terminal Xaa-Pro-Lys N-methyltransferase 1 (Homo sapiens) (UniProt Q9BV86); experiment: qHTS Assay for Inhibitors of N-terminal methyltransferase 1 (NTMT1): LOPAC validation of the NTMT1 SAHH-coupled ThioGlo3 Assay (AID 1347143);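 further: SAH from peptide methylation measured as thiol fluorescence via SAHH coupling and ThioGlo3; nearly all actives have a fitted effect of over 70% in size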; further: potency means the concentration at half of the fitted maximal effect
In short: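 Inhibition of NTMT1 methylation of peptide SPKRIA is followed by converting SAH with SAHH and labelling the released thiol with ThioGlo3. Plates are read at 340/450nm before and 30 min after reagent addition, both at room temperature.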

[12] = system: Zika virus NS2B-NS3 protease (unlinked); experiment: Optimization of GU AMC qHTS for Zika virus inhibitors: Unlinked NS2B-NS3 protease assay (AID 1347151); further: nearly all actives have a fitted effect of over 80% in size; further: potency means the concentration at half of the fitted maximal effect
In short: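 In this qHTS, compounds acted on 25 nM unlinked Zika NS2B–NS3 in pH 8.0 Tris/Tween buffer. Cleavage of an AMC peptide ran 15 min at room temperature, to about 20% conversion.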

[13] = molecular target: Furin (Homo sapiens) (UniProt P09958); experiment: Furin counterscreen qHTS for Zika virus inhibitors (AID 1347149);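 further: purified recombinant full-length human furin enzyme at 5 nM; fluorescence gain from furin cutting a BOC-RVRR-AMC peptide substrate over 15 min; top concentration of the series differs between compounds; nearly all actives have a fitted effect of over 70% in size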
In short: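 Fluorogenic cleavage of BOC-RVRR-AMC (2 microM final, Km ~15 µM) was monitored (ex 340, em 450 nm) at 37C after 15 min RT preincubation of 5 nM furin with compounds in HEPES pH 7.0 buffer with CaCl2 and Triton X-100. Percent inhibition was fitted to a 4-parameter Hill curve.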

Sequence of Atrial natriuretic peptide receptor 1 (Homo sapiens) (P16066 whole entry, looked up): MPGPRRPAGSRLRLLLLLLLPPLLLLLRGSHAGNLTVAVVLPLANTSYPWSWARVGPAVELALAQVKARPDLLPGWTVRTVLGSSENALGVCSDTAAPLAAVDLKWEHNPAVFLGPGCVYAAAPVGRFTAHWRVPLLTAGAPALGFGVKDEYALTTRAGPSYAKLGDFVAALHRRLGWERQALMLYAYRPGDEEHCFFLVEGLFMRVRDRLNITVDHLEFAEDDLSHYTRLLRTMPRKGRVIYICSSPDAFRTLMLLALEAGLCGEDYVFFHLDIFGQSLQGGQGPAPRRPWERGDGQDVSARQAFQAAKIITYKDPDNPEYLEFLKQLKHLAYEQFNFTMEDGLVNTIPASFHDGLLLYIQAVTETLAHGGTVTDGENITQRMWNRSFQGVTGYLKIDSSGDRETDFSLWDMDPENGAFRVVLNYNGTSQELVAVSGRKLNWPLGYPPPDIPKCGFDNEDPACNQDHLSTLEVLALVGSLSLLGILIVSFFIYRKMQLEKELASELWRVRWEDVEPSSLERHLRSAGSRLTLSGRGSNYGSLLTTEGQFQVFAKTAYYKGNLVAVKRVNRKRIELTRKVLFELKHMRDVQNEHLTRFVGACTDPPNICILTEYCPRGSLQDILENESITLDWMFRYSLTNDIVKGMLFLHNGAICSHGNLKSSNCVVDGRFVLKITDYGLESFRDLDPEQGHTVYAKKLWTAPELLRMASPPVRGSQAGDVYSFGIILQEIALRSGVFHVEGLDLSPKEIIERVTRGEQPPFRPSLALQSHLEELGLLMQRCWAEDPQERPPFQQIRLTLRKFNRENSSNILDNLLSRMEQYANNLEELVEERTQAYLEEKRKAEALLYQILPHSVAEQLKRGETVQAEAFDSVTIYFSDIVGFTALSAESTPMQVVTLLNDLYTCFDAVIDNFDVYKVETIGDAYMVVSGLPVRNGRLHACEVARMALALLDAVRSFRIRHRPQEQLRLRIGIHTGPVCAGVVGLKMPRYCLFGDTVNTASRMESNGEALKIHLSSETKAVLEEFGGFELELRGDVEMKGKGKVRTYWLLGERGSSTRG
Sequence of N-terminal Xaa-Pro-Lys N-methyltransferase 1 (Homo sapiens) (Q9BV86 whole entry, looked up): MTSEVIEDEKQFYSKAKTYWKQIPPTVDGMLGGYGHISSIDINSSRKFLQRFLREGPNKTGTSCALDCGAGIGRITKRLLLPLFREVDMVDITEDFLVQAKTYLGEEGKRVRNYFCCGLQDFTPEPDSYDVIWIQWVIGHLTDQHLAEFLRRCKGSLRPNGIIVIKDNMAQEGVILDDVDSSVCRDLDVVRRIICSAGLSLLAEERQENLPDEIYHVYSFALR
Sequence of Atrial natriuretic peptide receptor 2 (Homo sapiens) (P20594 whole entry, looked up): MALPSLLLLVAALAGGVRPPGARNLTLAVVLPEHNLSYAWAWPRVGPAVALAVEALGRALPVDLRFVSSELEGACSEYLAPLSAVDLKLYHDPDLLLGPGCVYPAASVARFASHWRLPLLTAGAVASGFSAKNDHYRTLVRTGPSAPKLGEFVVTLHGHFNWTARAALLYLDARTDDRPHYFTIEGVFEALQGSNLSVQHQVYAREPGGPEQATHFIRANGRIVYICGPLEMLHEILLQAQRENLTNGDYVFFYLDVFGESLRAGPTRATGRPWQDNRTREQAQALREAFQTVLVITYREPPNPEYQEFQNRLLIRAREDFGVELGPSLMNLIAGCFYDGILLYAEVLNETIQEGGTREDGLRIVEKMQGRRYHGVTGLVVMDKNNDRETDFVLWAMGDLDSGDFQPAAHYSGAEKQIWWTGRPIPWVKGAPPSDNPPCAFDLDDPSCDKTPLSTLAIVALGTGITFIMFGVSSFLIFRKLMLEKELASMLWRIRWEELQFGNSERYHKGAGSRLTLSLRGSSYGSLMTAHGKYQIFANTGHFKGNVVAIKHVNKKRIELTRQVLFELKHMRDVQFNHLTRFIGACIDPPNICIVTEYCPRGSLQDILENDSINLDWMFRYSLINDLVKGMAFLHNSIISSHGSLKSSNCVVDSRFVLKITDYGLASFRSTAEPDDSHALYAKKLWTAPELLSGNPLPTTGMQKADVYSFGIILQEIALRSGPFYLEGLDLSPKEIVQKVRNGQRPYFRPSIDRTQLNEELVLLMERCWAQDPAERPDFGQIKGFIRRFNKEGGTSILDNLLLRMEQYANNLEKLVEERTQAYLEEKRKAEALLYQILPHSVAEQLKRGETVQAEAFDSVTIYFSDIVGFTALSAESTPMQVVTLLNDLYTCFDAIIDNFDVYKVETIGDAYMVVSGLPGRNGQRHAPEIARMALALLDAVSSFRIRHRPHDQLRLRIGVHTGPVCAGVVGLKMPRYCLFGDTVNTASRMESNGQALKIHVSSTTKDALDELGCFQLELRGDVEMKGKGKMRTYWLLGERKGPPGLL
T1 sequence (P78324 whole entry, looked up): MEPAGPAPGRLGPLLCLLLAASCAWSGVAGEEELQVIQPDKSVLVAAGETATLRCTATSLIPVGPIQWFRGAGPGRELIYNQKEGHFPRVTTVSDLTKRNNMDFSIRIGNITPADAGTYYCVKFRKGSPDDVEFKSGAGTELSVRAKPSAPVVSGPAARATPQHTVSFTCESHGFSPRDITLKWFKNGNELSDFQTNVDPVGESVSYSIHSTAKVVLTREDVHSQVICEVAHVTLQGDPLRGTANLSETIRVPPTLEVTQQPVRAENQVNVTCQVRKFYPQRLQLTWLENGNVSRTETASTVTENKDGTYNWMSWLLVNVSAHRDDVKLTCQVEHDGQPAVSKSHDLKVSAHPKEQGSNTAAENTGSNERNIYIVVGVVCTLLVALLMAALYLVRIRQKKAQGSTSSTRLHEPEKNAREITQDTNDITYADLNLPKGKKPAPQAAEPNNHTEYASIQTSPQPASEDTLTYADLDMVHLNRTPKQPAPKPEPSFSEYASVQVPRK
T1 sequence (Q08722 whole entry, looked up): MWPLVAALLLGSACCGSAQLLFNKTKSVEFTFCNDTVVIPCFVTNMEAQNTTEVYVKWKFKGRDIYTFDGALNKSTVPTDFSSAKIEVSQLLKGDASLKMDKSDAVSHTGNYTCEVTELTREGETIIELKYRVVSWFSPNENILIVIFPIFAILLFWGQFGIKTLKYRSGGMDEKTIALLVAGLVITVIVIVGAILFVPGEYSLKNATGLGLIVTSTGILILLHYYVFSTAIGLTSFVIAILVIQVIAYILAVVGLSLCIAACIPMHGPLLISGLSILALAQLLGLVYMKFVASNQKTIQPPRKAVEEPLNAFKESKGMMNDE
Sequence of Parathyroid hormone/parathyroid hormone-related peptide receptor (Homo sapiens) (Q03431 whole entry, looked up): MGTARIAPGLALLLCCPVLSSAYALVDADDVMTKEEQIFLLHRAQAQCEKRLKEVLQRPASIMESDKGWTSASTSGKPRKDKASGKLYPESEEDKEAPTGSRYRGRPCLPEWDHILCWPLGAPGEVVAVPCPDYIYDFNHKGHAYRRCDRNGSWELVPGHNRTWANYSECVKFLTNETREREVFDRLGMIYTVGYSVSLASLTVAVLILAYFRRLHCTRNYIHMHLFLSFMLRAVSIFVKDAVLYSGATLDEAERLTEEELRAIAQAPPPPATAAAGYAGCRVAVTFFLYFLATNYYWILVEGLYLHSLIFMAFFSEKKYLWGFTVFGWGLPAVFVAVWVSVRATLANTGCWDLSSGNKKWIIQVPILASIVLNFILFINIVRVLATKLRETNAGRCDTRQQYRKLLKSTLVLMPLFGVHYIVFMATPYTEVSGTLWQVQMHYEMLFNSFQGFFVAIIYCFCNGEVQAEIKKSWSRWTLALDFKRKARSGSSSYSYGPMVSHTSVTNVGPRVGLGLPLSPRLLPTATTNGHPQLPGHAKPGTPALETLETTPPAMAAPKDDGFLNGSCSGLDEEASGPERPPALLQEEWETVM
Sequence of Furin (Homo sapiens) (P09958 whole entry, looked up): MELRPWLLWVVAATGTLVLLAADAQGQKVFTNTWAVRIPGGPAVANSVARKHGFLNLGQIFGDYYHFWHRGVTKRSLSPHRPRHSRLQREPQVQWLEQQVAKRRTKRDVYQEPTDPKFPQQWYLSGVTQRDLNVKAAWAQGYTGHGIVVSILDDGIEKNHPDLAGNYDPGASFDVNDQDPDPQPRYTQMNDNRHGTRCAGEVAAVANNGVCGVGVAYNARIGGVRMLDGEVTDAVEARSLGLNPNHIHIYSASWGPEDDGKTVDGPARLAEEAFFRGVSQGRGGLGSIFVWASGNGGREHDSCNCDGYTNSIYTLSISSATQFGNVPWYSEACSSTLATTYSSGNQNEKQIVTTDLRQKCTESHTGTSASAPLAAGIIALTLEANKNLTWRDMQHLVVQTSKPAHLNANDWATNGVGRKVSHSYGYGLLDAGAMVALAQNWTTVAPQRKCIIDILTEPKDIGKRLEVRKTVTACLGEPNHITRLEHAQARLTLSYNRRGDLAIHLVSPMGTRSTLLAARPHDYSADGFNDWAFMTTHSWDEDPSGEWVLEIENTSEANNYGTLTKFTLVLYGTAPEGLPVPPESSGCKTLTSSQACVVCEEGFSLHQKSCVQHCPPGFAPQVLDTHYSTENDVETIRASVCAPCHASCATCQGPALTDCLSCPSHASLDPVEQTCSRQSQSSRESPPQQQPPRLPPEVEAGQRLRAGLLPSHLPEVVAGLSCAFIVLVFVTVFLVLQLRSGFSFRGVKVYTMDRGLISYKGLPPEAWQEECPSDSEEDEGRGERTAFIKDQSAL

CNc1ncnc2c1ncn2[C@H]1C[C@H](OP(=O)(O)O)[C@@H](COP(=O)(O)O)O1
Potency [1]: inactive | Potency [2]: inactive | Potency [3]: inactive | Potency [4]: inactive | Potency [5]: inactive | Potency [6]: inactive | Potency [7]: inactive | outcome [8]: inactive | Potency [9]: inactive | Potency [10]: inactive | Potency [11]: inactive | Potency [12]: inactive

NCCC1CCCC(CCN)N1 (configuration not stated)
Potency [1]: inactive | Potency [2]: inactive | Potency [3]: inactive | Potency [4]: inactive | Potency [5]: inactive | Potency [6]: inactive | Potency [7]: inactive | outcome [8]: inactive | Potency [9]: inactive | Potency [10]: inactive | Potency [11]: inactive | Potency [12]: inactive

N[C@@H](Cc1ccc(F)cc1)C(=O)O
Potency [1]: inactive | Potency [2]: inactive | Potency [3]: inactive | Potency [4]: inactive | Potency [5]: inactive | Potency [6]: inactive | Potency [7]: inactive | outcome [8]: inactive | Potency [9]: inactive | Potency [10]: inactive | Potency [11]: inactive | Potency [12]: inactive

CC(=O)O[C@H]1Cc2ccccc2N(C(N)=O)c2ccccc21
Potency [1]: inactive | Potency [2]: inactive | Potency [3]: inactive | Potency [4]: inactive | Potency [5]: inactive | Potency [6]: inactive | Potency [7]: inactive | outcome [8]: inactive | Potency [9]: inactive | Potency [10]: inactive | Potency [11]: inactive | Potency [12]: inactive

CC(C)(C)NCC(O)COc1cccc2[nH]c(=O)[nH]c12 (configuration not stated)
Potency [1]: inactive | Potency [2]: inactive | Potency [3]: inactive | Potency [4]: inactive | Potency [5]: inactive | Potency [6]: inactive | Potency [7]: inactive | outcome [8]: inactive | Potency [9]: inactive | Potency [10]: inactive | Potency [11]: inactive | Potency [12]: inactive

C=CCN1CCc2c(cc(O)c(O)c2Cl)C(c2ccccc2)C1 (configuration not stated)
Potency [1]: inactive | Potency [2]: inactive | Potency [3]: inactive | Potency [4]: inactive | Potency [5]: inactive | Potency [6]: inactive | Potency [7]: inactive | outcome [8]: inactive | Potency [9]: inactive | Potency [10]: inactive | Potency [11]: 20 µM (active) | Potency [12]: 18.9 µM (active)

CCCn1c(=O)c(C)cn2nc(N)nc12
Potency [1]: inactive | Potency [2]: inactive | Potency [3]: inactive | Potency [4]: inactive | Potency [5]: inactive | Potency [6]: inactive | Potency [7]: inactive | outcome [8]: inactive | Potency [9]: inactive | Potency [10]: inactive | Potency [11]: 39.8 µM (active) | Potency [12]: 29.9 µM (active)

C=C(C)C1CC=C(C(=O)O)CC1 (configuration not stated)
Potency [1]: inactive | Potency [2]: inactive | Potency [3]: inactive | Potency [4]: inactive | Potency [5]: inactive | Potency [6]: inactive | Potency [7]: inactive | outcome [8]: inactive | Potency [9]: inactive | Potency [10]: inactive | Potency [11]: inactive | Potency [12]: inactive

O=C(O)C1CN(CCCP(=O)(O)O)CCN1 (configuration not stated)
Potency [1]: inactive | Potency [2]: inactive | Potency [3]: inactive | Potency [4]: inactive | Potency [5]: inactive | Potency [6]: inactive | Potency [7]: inactive | outcome [8]: inactive | Potency [9]: inactive | Potency [10]: inactive | Potency [11]: inactive | Potency [12]: inactive

CCCc1c(OCCCOc2ccc(OCC(=O)O)cc2)ccc(C(C)=O)c1O
Potency [1]: inactive | Potency [2]: inactive | Potency [3]: inactive | Potency [4]: inactive | Potency [5]: inactive | Potency [6]: inactive | Potency [7]: inactive | outcome [8]: inactive | Potency [9]: inactive | Potency [10]: inactive | Potency [13]: inactive

COCc1nc2c([nH]1)c(=O)n(C)c(=O)n2CC(C)C
Potency [1]: inactive | Potency [2]: inactive | Potency [3]: inactive | Potency [4]: inactive | Potency [5]: inactive | Potency [6]: inactive | Potency [7]: inactive | outcome [8]: inactive | Potency [9]: inactive | Potency [10]: inactive | Potency [11]: inactive | Potency [12]: inactive

CC(N)=NCCCC[C@@H](N)C(=O)O
Potency [1]: inactive | Potency [2]: inactive | Potency [3]: inactive | Potency [4]: inactive | Potency [5]: inactive | Potency [6]: inactive | Potency [7]: inactive | outcome [8]: inactive | Potency [9]: inactive | Potency [10]: inactive | Potency [11]: inactive | Potency [12]: inactive

CCn1c(=O)[nH]c2cc(Cl)c(Cl)cc21
Potency [1]: inactive | Potency [2]: inactive | Potency [3]: inactive | Potency [4]: inactive | Potency [5]: inactive | Potency [6]: inactive | Potency [7]: inactive | outcome [8]: inactive | Potency [9]: inactive | Potency [10]: inactive | Potency [11]: inactive | Potency [12]: inactive

CC(N)(C(=O)O)c1ccc(C(=O)O)cc1 (configuration not stated)
Potency [1]: inactive | Potency [2]: inactive | Potency [3]: inactive | Potency [4]: inactive | Potency [5]: inactive | Potency [6]: inactive | Potency [7]: inactive | outcome [8]: inactive | Potency [9]: inactive | Potency [10]: inactive | Potency [11]: inactive | Potency [12]: inactive

NC1CCN(O)C1=O (configuration not stated)
Potency [1]: inactive | Potency [2]: inactive | Potency [3]: inactive | Potency [4]: inactive | Potency [5]: inactive | Potency [6]: inactive | Potency [7]: inactive | outcome [8]: inactive | Potency [9]: inactive | Potency [10]: inactive | Potency [11]: inactive | Potency [12]: inactive

Nc1ncnc2c1nc(Br)n2C1OC2COP(=O)(O)O[C@@H]2C1O (some centres not stated)
Potency [1]: inactive | Potency [2]: inactive | Potency [3]: inactive | Potency [4]: inactive | Potency [5]: inactive | Potency [6]: inactive | Potency [7]: inactive | outcome [8]: inactive | Potency [9]: inactive | Potency [10]: inactive | Potency [11]: inactive | Potency [12]: inactive

N=C(N)SCCN
Potency [1]: inactive | Potency [2]: inactive | Potency [3]: inactive | Potency [4]: inactive | Potency [5]: inactive | Potency [6]: inactive | Potency [7]: inactive | outcome [8]: inactive | Potency [9]: inactive | Potency [10]: inactive | Potency [11]: inactive | Potency [12]: inactive

CC(C)[C@H](NC(=O)OCc1ccccc1)C(=O)N[C@H](C=O)Cc1ccccc1 (Cbz-Val-Phe-aldehyde)
Potency [1]: inactive | Potency [2]: inactive | Potency [3]: inactive | Potency [4]: inactive | Potency [5]: inactive | Potency [6]: inactive | Potency [7]: inactive | outcome [8]: inactive | Potency [9]: inactive | Potency [10]: inactive | Potency [11]: inactive | Potency [12]: inactive

CCCCCCCCCCCCCCC[C@H](O)[C@H](N)CO
Potency [1]: inactive | Potency [2]: inactive | Potency [3]: inactive | Potency [4]: inactive | Potency [5]: inactive | Potency [6]: inactive | Potency [7]: inactive | outcome [8]: inactive | Potency [9]: inactive | Potency [10]: inactive | Potency [11]: inactive | Potency [12]: inactive
